Compounds with a hit are over-represented: about 3.5% of the library has one in this group of screens.
TEAD-YAP inh: TEAD-YAP interaction inhibition; HEK-TIYL cells, TEAD-Gal4/YAP UAS-luciferase luminescence; 640,000 compounds, 1.4% hits; inhibition, % at 9.12 µM; AID 1259422; in the data active = inhibition above about 32%
MITF primary: inhibitors of human MITF; O75030; AlphaScreen MITF homodimerization, bead proximity signal; inhibition, % at 2.6 µM; 650,000 compounds, 0.91% hits; in the data active = inhibition above about 50%
GPR151 activ: activators of human GPR151; Q8TDV0; 650,000 compounds, 1% hits; activation, % at 11.2 µM; PathHunter beta-arrestin GPR151 cells, luminescence; in the data active = activation above about 4.9%
FBW7 activator: activators of human E3 ligase FBW7. Q969H0. AlphaScreen FBW7–phospho-cyclin E peptide binding, activator screen. normalized activity (activation), % at 26.1 µM. 650,000 compounds, 0.13% hits. AID 1259310; in the data active = normalized activity above about 1.9%;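 also: purified mutant Fbw7 with reduced substrate affinity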
Target sequence (Q969H0 whole entry, looked up): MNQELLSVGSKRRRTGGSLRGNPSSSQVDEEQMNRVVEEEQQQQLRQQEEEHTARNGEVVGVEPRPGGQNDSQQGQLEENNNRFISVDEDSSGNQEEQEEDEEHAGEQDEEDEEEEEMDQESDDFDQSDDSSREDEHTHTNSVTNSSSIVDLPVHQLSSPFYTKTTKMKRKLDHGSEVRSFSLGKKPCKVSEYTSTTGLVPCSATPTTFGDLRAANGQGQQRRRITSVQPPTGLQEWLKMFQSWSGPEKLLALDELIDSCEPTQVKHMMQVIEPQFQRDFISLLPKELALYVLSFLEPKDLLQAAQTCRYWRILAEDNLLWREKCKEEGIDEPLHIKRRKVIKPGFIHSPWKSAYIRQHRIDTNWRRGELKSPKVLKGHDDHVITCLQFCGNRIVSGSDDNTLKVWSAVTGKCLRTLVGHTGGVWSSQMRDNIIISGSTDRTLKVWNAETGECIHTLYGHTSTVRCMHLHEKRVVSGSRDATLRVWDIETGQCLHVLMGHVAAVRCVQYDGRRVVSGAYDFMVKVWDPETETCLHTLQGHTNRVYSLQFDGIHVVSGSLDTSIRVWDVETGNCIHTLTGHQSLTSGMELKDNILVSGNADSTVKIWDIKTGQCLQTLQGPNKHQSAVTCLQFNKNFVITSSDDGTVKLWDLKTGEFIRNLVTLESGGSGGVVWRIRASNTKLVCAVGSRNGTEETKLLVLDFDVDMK
Of the large screens only hits and unclear results are named; the others gave an inactive call.

O=C(NCCc1ccccc1)c1cc(F)c(F)cc1Cl	TEAD-YAP inh 34
CCOc1ccc2nc(SCC(=O)Nc3ccc(N4CCOCC4)cc3)sc2c1	none
COc1ccc(S(=O)(=O)NCc2ccncc2)cc1	TEAD-YAP inh 43
CCCCCC(O)CCC(=O)NNC(=S)Nc1ccccc1 (stereo unspecified)	none
CCCCC[n+]1ccc(N2C(=O)c3ccccc3C2=O)cc1	none
CC(C)(C)c1ccc(-c2nc3ccccc3c(=O)o2)cc1	TEAD-YAP inh 53.3
CCN(CC)CCN(C(=O)c1ccccc1C)c1nc2c(F)cccc2s1	none
CN(C)CCNC(=O)c1cc2c(-c3ccc(Cl)cc3)nn(C)c2s1	TEAD-YAP inh 68
COc1ccc(NC(=O)c2ccc(C)cc2Cl)cc1	TEAD-YAP inh 73.0
O=C(NCc1ccccc1Cl)C1CC(Cc2ccc(F)cc2)=NO1 (stereo unspecified)	none
COc1cccc(C(=O)NNC(=O)Cc2ccc(-c3ccccc3)cc2)c1	TEAD-YAP inh 62
COc1cc(NC(=O)c2cnc(N3CCN(c4ccccn4)CC3)c3ccccc23)cc(OC)c1OC	TEAD-YAP inh 78.5
c1ccc(-n2cnc3c(NC4CC4)nc(Nc4nccc5ccccc45)nc32)cc1	TEAD-YAP inh 43
O=C1CCCC2=C1C(c1ccc([N+](=O)[O-])cc1)CC(=O)N2c1ccc(F)cc1 (stereo unspecified)	none
CCN(CC)S(=O)(=O)c1cc(C(=O)Nc2ccc(C)c(F)c2)ccc1F	none
Cc1ccc(/C=c2\sc3nc4ccccc4n3c2=O)s1	TEAD-YAP inh 53.8
COc1ccc(C(=O)c2sc3nc(C)cc(-c4cccs4)c3c2N)cc1	none
Cc1ccc(C(=O)NCCc2ccc(S(N)(=O)=O)cc2)cc1C	none
N#CC1=C(N)Oc2ccc3ccccc3c2C1c1cccnc1 (stereo unspecified)	TEAD-YAP inh 57.3
COc1ccccc1COCC(O)CNC(C)(C)C (stereo unspecified)	none
COc1cccc(C(=O)Nc2ccc(N3CCCCC3=O)c(C)c2)c1	TEAD-YAP inh 76
NS(=O)(=O)c1ccc(CCNc2ncnc3sc(-c4ccccc4)cc23)cc1	TEAD-YAP inh 42.1
CN(Cc1ccccc1)Cc1cccnc1	none
CC(NC(=O)COc1ccccc1C#N)c1ccccc1 (stereo unspecified)	none
COC(=O)c1c(C)oc2cc(C)c(NS(=O)(=O)c3ccc(Br)cc3)cc12	TEAD-YAP inh 34.1
COc1cc2nc(CN3CCN(c4ccccn4)CC3)[nH]c(=O)c2cc1OC	TEAD-YAP inh 72.9
Cc1ccc(C(=O)Nc2sc3c(c2C(=O)O)CCCC3)o1	TEAD-YAP inh 40
COc1ccc2c(c1)CC(c1nc3ncc(-c4ccnc(N)n4)cc3[nH]1)CO2 (stereo unspecified)	none
C#CCOc1ccc(/C=C2/C(=O)ON=C2C)cc1OC	none
COc1ccc2c(=O)c(-c3cscn3)coc2c1	TEAD-YAP inh 44
CCCCC(=O)Nc1ccc(Nc2nc(C)cc(N3CCCC3)n2)cc1	TEAD-YAP inh 65
NC(=O)c1ccc(-c2nc(N)c3ncn(-c4ccccc4)c3n2)cc1	TEAD-YAP inh 55
COc1ccc(/C=N/NC(=O)CNC(=O)c2ccccc2Br)cc1	none
Oc1c(CN2CCOCC2)cc(COCc2ccccc2)c2cccnc12	TEAD-YAP inh 73.9, MITF primary 86.5
CCOc1ccccc1NC(=O)c1cccs1	none
COc1ccc(C(=O)Nn2c(SCc3cccc(Br)c3)nc3ccccc3c2=O)cc1	TEAD-YAP inh 51.8
COc1ccc(C=O)cc1COc1ccccc1F	FBW7 activator 2.1
O=C(CNC(=O)c1ccccc1)c1ccc(Cl)cc1	none
c1cn2c(-c3ccc4[nH]ccc4c3)cnc2c(Nc2ccc3[nH]ccc3c2)n1	none
Nc1c(C(=O)N2CCOCC2)sc2nc3c(cc12)CCCCC3	TEAD-YAP inh 86.8
Cc1ccc(-c2csc(NC(=O)C3c4ccccc4Oc4ccccc43)n2)c(C)c1	none
O=C(c1ccc(Nc2nccc(-c3cncc(N4CCOCC4)c3)n2)cc1)N1CCOCC1	TEAD-YAP inh 51
CCCCCCOc1ccc(/C=C(\C#N)C(=O)NCC2CCCO2)cc1OC (stereo unspecified)	FBW7 activator 2.0
Cc1sc2nc(CSCC(=O)NCC(F)(F)F)[nH]c(=O)c2c1C	none
COc1ccc(CCNC(=O)c2ccc3nc(Nc4ccc5ncccc5c4)sc3c2)cc1	TEAD-YAP inh 31.9
COC(=O)c1ccc(-c2csc(NC(=O)c3ccccc3NS(=O)(=O)c3ccc(C)cc3)n2)cc1	none
NC(=O)c1ccc(Nc2nccc(-c3ccccc3)n2)cc1	none
CC(=O)N1CCc2cc(Br)cc(S(=O)(=O)Nc3ccnc4ccccc34)c21	none
O=c1oc2ccc(Cl)cc2c(=O)n1-c1cccc([N+](=O)[O-])c1	TEAD-YAP inh 75.0
Cc1cnc2nc3c(cc2c1)CN(Cc1ccc(Cl)cc1S(C)(=O)=O)CC3	none
COc1cc(C(=O)NN=C2CCC(c3ccccc3)CC2)cc(OC)c1OC (stereo unspecified)	TEAD-YAP inh 61
C=CCOc1ccc(C2/C(=C(/O)c3ccc(OCC=C)cc3C)C(=O)C(=O)N2CCCN(C)C)cc1 (stereo unspecified)	none
Fc1ccc(CN2CCOc3ccc(-c4ccncc4)cc32)cc1	TEAD-YAP inh 43
CCCN(CCC)CCCNC(=O)c1nn(-c2ccc(OC)cc2)c(=O)c2ccccc12	none
CCOC(=O)C1CCN(Cc2cc(Cl)c3cccnc3c2O)CC1	TEAD-YAP inh 72
Cc1ccc(CC(=O)Nc2ccncc2)cc1	TEAD-YAP inh 42
Cn1cccc1/C=C1/N=C(c2ccc([N+](=O)[O-])cc2)OC1=O	none
Oc1ccc(CCNc2nc(Nc3ccc4ncccc4c3)nc3c2ncn3-c2ccsc2)cc1	TEAD-YAP inh 56.1
COc1ccc(NC(=O)CCc2c(C)nc3c4c(C)cc(C)nc4nn3c2C)cc1	none
C=CCSc1nnc(Cc2cc(=O)[nH]c(=O)[nH]2)n1-c1cccc(OC)c1	none
Clc1ccc(-c2cc3c(nn2)Nc2ccccc2N3)cc1	TEAD-YAP inh 86
COc1ccc(CC(=O)N2CCC3(CC2)OCc2cc(Cl)ccc2O3)cc1OC	TEAD-YAP inh 60.7
O=C(Nc1ccccc1)C1CC(O)CN1C(=O)OCc1ccccc1 (stereo unspecified)	none
COc1ccc(CN2CCCC(O)C2)cc1Br (stereo unspecified)	none
CC(C)C(=O)NCC1CCC2(CCN(Cc3ccc(C#CC(C)(C)O)cc3)CC2)O1 (stereo unspecified)	TEAD-YAP inh 51
O=C(Nc1ccc(O)c(-c2nc3ccccc3s2)c1)C1CC1	none
Cc1cccc(/C=C2\CN(Cc3ccccc3)Cc3c2nc2ccccc2c3C(=O)O)c1	none
O=C(c1ccccc1)n1c2ccccc2c2ccccc21	TEAD-YAP inh 36
COc1ccc(NC(=O)c2ccc(NC(=O)CSc3nnc(N)s3)cc2)cc1	FBW7 activator 8.2
COc1ccc(/C=C/C(=O)Nc2sc3c(c2C(=O)NCC2CCCO2)CCCC3)cc1 (stereo unspecified)	none
